The nature of assay [1]: Nuclear factor erythroid 2-related factor 2/antioxidant responsive element (Nrf2/ARE) small molecule agonists: qHTS cell viability counter screen in human keratinocytes (AID 1919968; active means well fitted curve in the direction sought with a large enough effect in the repeat runs; an effect the other way counts as inactive or inconclusive; further: nearly all actives have a fitted effect of over 55% in size; further: potency means the concentration at half of the fitted maximal effect). In a few lines:
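Cytotoxicity was multiplexed with the Nrf2/ARE luciferase assay in the same wells. Stably transfected HaCaT keratinocytes were treated with test compounds for 23 h at 37 C. Cell viability was then measured by CellTiter-Fluor fluorescence.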
In general terms: qHTS replaces the single test concentration by a dilution series.

The nature of assay [2]: Nuclear factor erythroid 2-related factor 2/antioxidant responsive element (Nrf2/ARE) small molecule agonists: luciferase reporter gene qHTS assay in human keratinocytes (AID 1919969). Further: nearly all actives have a fitted effect of over 35% in size. Further: potency means the concentration at half of the fitted maximal effect.
Assay [3] deals with KiSS-1 receptor (Homo sapiens) (UniProt Q969F8). The assay can be described thus: Human kisspeptin (KISS1R) small molecule agonists, calcium flux assay in KISS1R-HEK293 cells (AID 1920064; active means well fitted curve in the direction sought with a large enough effect in the repeat runs; an effect the other way counts as inactive or inconclusive). In a few lines:
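Agonist activity is monitored as intracellular calcium rise in engineered HEK293 cells carrying human KISS1R. Cells are dye-loaded for 1 h at 37 C before compound addition, and fluorescence is recorded for 3 min.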

The nature of assay [4]: G protein-coupled receptor (GPCR) small molecule agonists, calcium flux assay: HEK293 wild type cell line counter screen (AID 1920065). In a few lines:
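Seed cells, incubate 18 h (37 C, 5% CO2); add calcium dye, 1 h at 37 C; pin-transfer compounds, ATP control or DMSO; read fluorescence 480/540 nm each second for 3 min.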
Background: Calcium flux is commonly read through the fluorescence of an indicator in the cells.

The nature of assay [5]: p53 small molecule agonists, cell-based qHTS assay with human liver microsomes (AID 1963577).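 Further: p53 response element beta-lactamase reporter cells with liver microsomes plus NADPH.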 In a few lines: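 With metabolic activation: human liver microsomes (0.5 mg/mL final) plus NADPH (0.5 mg/mL final) added alongside compounds to p53RE-bla cells; 16 h 37 C exposure; beta-lactamase read by LiveBLAzer fluorescence.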
Assay [6] in a line: p53 small molecule agonists, cell-based qHTS assay with rat liver microsomes (AID 1963578). In a few lines: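 Metabolic activation by rat liver microsomes and NADPH, each 0.5 mg/mL final, added right after compounds to p53RE-bla reporter cells (4,000/well, plated 5 h earlier). 16 h at 37 C, then LiveBLAzer substrate for 2 h at room temperature in the dark; fluorescence read-out.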

Assay [7] can be described thus: p53 small molecule agonists, cell-based qHTS assay with human liver microsomes: qHTS cell viability counter screen (AID 1963579). Further: nearly all actives have a fitted effect of over 45% in size. In a few lines: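 Metabolic activation used human liver microsomes and NADPH, both 0.5 mg/mL final, over 16 hours at 37 C on p53RE-bla cells (4,000/well). Cytotoxicity measured by CellTiter-Glo luminescence, 30 min at room temperature.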

Assay [8] in a line: p53 small molecule agonists, cell-based qHTS assay with rat liver microsomes: qHTS cell viability counter screen (AID 1963580). Further: nearly all actives have a fitted effect of over 45% in size. The procedure, abridged: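 After the beta-lactamase ratio was read, CellTiter-Glo was added to the same wells and luminescence measured at 30 min; cells had been treated 16 h at 37 C with compounds, rat liver microsomes and NADPH (0.5 mg/mL final each).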

A short description of assay [9]: p53 small molecule agonists, cell-based qHTS assay: qHTS cell viability counter screen (AID 1963581). Further: nearly all actives have a fitted effect of over 45% in size. The procedure, abridged: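 Viability was counter-screened in parallel with the p53 agonist reporter by measuring intracellular ATP luminescence in the same HCT-116 p53RE-bla wells after 16 h compound treatment at 37 C.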
Assay [10] can be described thus: p53 small molecule agonists, cell-based qHTS assay (AID 1963582; active means well fitted activation curve with a large enough effect in the signal ratio in the repeat runs, not every such curve was filed as active; the % refers to the signal ratio). In a few lines: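 Cells carrying a p53-responsive bla reporter are treated with test compounds for 16 h at 37 C; beta-lactamase activity is then detected with LiveBLAzer B/G FRET substrate after 2 h at room temperature.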
Assay [11] deals with 5-hydroxytryptamine receptor 2A (Homo sapiens) (UniProt P28223). Description: 5-hydroxytryptamine receptor 2A (HTR2A) small molecule antagonists, cell-based qHTS assay (AID 1963586). Further: nearly all actives have a fitted effect of over 45% in size. Further: potency means the concentration at half of the fitted maximal effect. In a few lines:
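CHO cells stably expressing human HTR2A were plated for 18 h at 37 C, then loaded with calcium dye for 1 h. Compounds were preincubated 5 min at room temperature before DOI (4 nM solution) was added. Kinetic fluorescence was read for 3 min.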

For assay [12], the target named is Muscarinic acetylcholine receptor M1 (Homo sapiens) (UniProt P11229). Description: Cholinergic receptor muscarinic 1 (CHRM1) small molecule antagonists, cell-based qHTS assay (AID 1963588). Further: nearly all actives have a fitted effect of over 40% in size. Further: potency means the concentration at half of the fitted maximal effect. The procedure, abridged:
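Compounds were tested at 15 concentrations in three independent runs. Dye-loaded CHRM1-CHO cells were exposed 5 min at room temperature before stimulation by acetylcholine added at 50nM. Intracellular calcium was read kinetically on FDSS for 3 min.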

Assay [13] shares this target. The assay can be described thus: Cholinergic receptor muscarinic 1 (CHRM1) small molecule agonists, cell-based qHTS assay (AID 1963589). Further: nearly all actives have a fitted effect of over 35% in size. The procedure, abridged: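 Cells were plated and incubated 18 h at 37 C/5% CO2, loaded with calcium dye for 1 h at 37 C, then treated with compounds in DMSO. Fluorescence was recorded kinetically at 1 sec intervals.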
Assay [14] in a line: cAMP Responsive Elements (CRE) small molecule agonists, cell-based qHTS assay (AID 1963590). The procedure, abridged:
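Cells carrying a CRE-driven beta-lactamase reporter (HEK 293T) are seeded, incubated overnight (18 h), and treated with test compounds for 3 h at 37 C; reporter activity is then detected with a FRET substrate after 2 h at room temperature.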

Assay [15] concerns the target Beta-2 adrenergic receptor (Homo sapiens) (UniProt P07550). The assay can be described thus: Adrenergic beta2 receptor (ADRB2) small molecule antagonists, cell-based qHTS assay (AID 1963592). Further: nearly all actives have a fitted effect of over 50% in size. Further: potency means the concentration at half of the fitted maximal effect. The procedure, abridged: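 Assay format: CHO-ADRB2 cells, 18-20hr seeding at 37C/5% CO2, then compound plus 1nM isoproterenol agonist mix for 0.5hr RT. Homogeneous time-resolved fluorescence cAMP detection after 1hr, expressed as 665/615 nm ratio.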

Assay [16] concerns the target D(2) dopamine receptor (Homo sapiens) (UniProt P14416). Description: Dopamine D2 receptor (DRD2) small molecule agonists, cell-based qHTS assay (AID 1963594). Further: nearly all actives have a fitted effect of over 35% in size. In a few lines:
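HEK293 cells stably expressing human DRD2, pre-treated with PDE inhibitor Ro20-1724 (0.1 mM final) and compound 10 min at room temperature, then stimulated with NKH477 (200nM […]) for 30 min. cAMP read by HTRF (665/620 nm).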

Assay [17] has the same target. Description: Dopamine D2 receptor (DRD2) small molecule antagonists, cell-based qHTS assay (AID 1963595; active means well fitted inhibition curve with a large enough effect in the signal ratio in the repeat runs, with a control signal flat; the % refers to the signal ratio; further: potency means the concentration at half of the fitted maximal effect). The procedure, abridged:
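HTRF cAMP read-out at 665 and 620 nm emission (340 nm excitation). Antagonist mode: compounds were tested against 12 nM quinpirole in DRD2-HEK293 cells, with 200 nM NKH477 raising cAMP and 0.1 mM Ro20-1724 blocking its breakdown.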

For assay [18], the target named is 5-hydroxytryptamine receptor 2A (Homo sapiens) (UniProt P28223). Description: 5-hydroxytryptamine receptor 2A (HTR2A) small molecule agonists, cell-based qHTS assay (AID 1963587). Further: nearly all actives have a fitted effect of over 30% in size. Further: potency means the concentration at half of the fitted maximal effect. The procedure, abridged: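 CHO cells stably expressing human HTR2A, plated 18 h, loaded with calcium dye 1 h at 37 C. Agonist mode: compounds added and intracellular calcium fluorescence recorded kinetically for 2 min at 1 sec intervals.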
5-hydroxytryptamine receptor 2A (Homo sapiens), sequence (P28223 whole entry, looked up): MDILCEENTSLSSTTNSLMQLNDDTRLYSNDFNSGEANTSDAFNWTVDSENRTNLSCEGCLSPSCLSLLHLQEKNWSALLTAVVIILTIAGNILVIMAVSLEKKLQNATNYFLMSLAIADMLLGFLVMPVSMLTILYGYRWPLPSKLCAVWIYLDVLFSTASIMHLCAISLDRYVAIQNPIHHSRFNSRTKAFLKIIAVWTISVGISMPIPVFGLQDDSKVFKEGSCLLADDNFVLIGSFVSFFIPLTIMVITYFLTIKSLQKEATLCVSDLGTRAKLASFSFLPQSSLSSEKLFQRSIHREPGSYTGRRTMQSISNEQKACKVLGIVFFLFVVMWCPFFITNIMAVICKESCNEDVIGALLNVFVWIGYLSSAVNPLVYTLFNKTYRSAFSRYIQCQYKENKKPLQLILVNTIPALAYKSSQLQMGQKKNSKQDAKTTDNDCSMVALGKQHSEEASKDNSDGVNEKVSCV

Assay [19] addresses Beta-2 adrenergic receptor (Homo sapiens) (UniProt P07550). The assay can be described thus: Adrenergic beta2 receptor (ADRB2) small molecule agonists, cell-based qHTS assay (AID 1963593).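 Further: CHO cells stably overexpressing human ADRB2.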 The procedure, abridged: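 CHO cells stably over-expressing ADRB2 were plated overnight at 37C, then dosed with compounds plus a stimulation mix containing 100uM IBMX and 25uM Ro-20-1724 for 0.5hr at room temperature. cAMP was measured by HTRF competition, 1hr.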

The nature of assay [20]: cAMP Responsive Elements (CRE) small molecule antagonists, cell-based qHTS assay (AID 1963591; active means well fitted inhibition curve with a large enough effect in the signal ratio in the repeat runs, not every such curve was filed as active; the % refers to the signal ratio). The procedure, abridged:
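Cells (CRE-bla HEK 293T, DMEM with 10% dialyzed FBS and 25 mM HEPES) are seeded and incubated 18 h. Compounds are added with NKH477 agonist at 0.25 uM final for 3 h, then FRET substrate for 2 h.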

The source of these data is PubChem BioAssay (Tox21).

Inconclusive results are not listed. Active and inactive are the calls of the source. Unless noted, the call rests on the fitted dose curve.

Beta-2 adrenergic receptor (Homo sapiens), sequence (P07550 whole entry, looked up): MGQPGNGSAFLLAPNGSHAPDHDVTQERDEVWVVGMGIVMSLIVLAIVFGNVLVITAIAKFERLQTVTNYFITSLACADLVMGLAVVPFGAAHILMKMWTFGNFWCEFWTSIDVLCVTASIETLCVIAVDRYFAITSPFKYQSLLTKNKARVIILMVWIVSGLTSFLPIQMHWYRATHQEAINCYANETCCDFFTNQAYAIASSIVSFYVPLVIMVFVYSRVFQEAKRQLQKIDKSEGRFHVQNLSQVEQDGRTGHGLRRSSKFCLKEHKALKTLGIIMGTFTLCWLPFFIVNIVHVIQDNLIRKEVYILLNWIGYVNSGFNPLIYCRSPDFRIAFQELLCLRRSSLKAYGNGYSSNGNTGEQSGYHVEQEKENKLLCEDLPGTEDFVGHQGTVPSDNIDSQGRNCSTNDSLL
KiSS-1 receptor (Homo sapiens), sequence (Q969F8 whole entry, looked up): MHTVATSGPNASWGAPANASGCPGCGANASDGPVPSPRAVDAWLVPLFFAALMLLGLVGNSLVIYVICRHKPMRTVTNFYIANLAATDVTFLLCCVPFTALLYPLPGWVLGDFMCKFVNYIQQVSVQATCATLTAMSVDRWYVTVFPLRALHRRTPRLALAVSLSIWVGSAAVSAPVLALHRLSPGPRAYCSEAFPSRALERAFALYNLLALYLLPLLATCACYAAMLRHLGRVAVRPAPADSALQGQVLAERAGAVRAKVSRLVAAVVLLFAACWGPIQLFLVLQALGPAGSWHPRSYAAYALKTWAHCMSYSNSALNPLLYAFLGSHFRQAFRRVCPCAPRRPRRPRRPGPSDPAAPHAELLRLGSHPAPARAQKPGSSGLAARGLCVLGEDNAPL
Muscarinic acetylcholine receptor M1 (Homo sapiens), sequence (P11229 whole entry, looked up): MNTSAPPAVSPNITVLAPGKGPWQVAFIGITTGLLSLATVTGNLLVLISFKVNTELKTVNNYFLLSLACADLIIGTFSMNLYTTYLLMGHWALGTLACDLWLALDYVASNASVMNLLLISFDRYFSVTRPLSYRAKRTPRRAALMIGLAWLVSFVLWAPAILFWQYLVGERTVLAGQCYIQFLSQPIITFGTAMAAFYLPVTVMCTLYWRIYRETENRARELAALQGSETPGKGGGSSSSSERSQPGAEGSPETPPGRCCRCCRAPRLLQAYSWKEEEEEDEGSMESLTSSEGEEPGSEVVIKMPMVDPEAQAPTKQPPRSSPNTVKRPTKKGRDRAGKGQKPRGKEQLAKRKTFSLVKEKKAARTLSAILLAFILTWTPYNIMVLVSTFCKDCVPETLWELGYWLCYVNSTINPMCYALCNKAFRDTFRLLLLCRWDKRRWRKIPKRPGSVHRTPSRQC
D(2) dopamine receptor (Homo sapiens), sequence (P14416 whole entry, looked up): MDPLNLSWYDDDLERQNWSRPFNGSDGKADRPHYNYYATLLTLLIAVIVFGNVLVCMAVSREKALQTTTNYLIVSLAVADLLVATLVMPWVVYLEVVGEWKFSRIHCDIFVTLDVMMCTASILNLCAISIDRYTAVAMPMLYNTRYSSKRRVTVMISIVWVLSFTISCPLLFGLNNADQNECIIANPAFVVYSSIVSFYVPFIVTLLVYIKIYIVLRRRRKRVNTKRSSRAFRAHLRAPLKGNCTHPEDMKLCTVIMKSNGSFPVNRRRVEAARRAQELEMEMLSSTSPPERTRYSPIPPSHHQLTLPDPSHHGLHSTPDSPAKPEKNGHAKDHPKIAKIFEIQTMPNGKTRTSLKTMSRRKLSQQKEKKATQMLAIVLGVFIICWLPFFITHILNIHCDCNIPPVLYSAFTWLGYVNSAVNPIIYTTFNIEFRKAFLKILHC

Turning to `O=S(=O)(O)c1cc(Cl)c(Cl)cc1Cl`, the Potency result in assay [1], in assay [2], in assay [3], in assay [4], in assay [5] and in assay [6] was “inactive” in each case. The Potency result in assay [7], in assay [8], in assay [9], in [10], in assay [11] and in [12] was “inactive” each time. Further, the Potency entry in [13], in [14], in assay [15], in [16] and in assay [17] was “inactive” throughout.

On to `CN(C)CC[C@@H](c1ccc(Br)cc1)c1ccccn1`, for which the Potency result in assay [1], in assay [2], in [7], in [8], in assay [18] and in [13] was “inactive” throughout. Besides, the Potency entry in assay [14], in assay [15], in assay [19], in [16] and in assay [17] was “inactive” in each case.

With `CC(C)COCC(CN(Cc1ccccc1)c1ccccc1)N1CCCC1` (centres undefined), the Potency in assay [1] was 26.6 µM (active); in assay [11] it was 6.5 µM (active); in assay [18], 19 µM (active); in assay [15] it was 26.6 µM (active); in [17] it was 29.8 µM (active). For the same molecule, the Potency entry in [2], in assay [3], in assay [4], in [5], in assay [6] and in assay [7] was “inactive” each time. The Potency entry in assay [8], in assay [9], in [10], in assay [12] and in assay [13] was “inactive” in each case.

`C[C@]12CCC(=O)C=C1C=C[C@@H]1[C@@H]2CC[C@@]2(C)[C@H]1CC[C@@]21CCC(=O)O1`: the Potency entry in assay [1], in assay [2], in assay [3], in [4], in [5] and in assay [6] was “inactive” in each case. Also, the Potency result in [9], in assay [10], in assay [11], in assay [18], in assay [13] and in assay [15] was “inactive” throughout. The Potency entry in [19] and in assay [17] was “inactive” each time.

`Cc1nc(N)nc(N)c1-c1ccc(Cl)c(Cl)c1`: the Potency result in assay [1], in [2], in [3], in assay [4], in assay [5] and in assay [7] was “inactive” each time. Besides, the Potency entry in [11], in [18], in assay [13], in [14], in [20] and in assay [15] was “inactive” throughout. For the same molecule, the Potency result in assay [16] and in [17] was “inactive” each time. For the same molecule, the Potency in assay [12] is 7.29 µM (active).

`O=C(O)CCCCCCCCCC(=O)O`: the Potency result in [1], in [2], in assay [3], in [4], in assay [5] and in [7] was “inactive” each time. Further, the Potency entry in [8], in [9], in assay [11], in [18], in assay [12] and in [13] was “inactive” each time. Also, the Potency result in assay [14], in assay [20], in assay [15], in assay [16] and in assay [17] was “inactive” throughout.

In the case of `O=C(OCCc1ccccc1)c1ccccc1`, the Potency result in [1], in assay [3], in assay [4], in assay [5], in [7] and in assay [9] was “inactive” throughout. Besides, the Potency entry in [10], in [11], in assay [18], in assay [13], in assay [15] and in assay [19] was “inactive” in each case. The Potency entry in assay [16] and in assay [17] was “inactive” throughout. For the same molecule, in assay [2], the Potency was 27.3 µM (active).

On to `C=C[Si](OC)(OC)OC`, for which the Potency result in [1], in assay [2], in [7], in assay [8], in assay [9] and in assay [11] was “inactive” throughout. The Potency entry in assay [18], in assay [12], in assay [14], in assay [20], in assay [15] and in assay [19] was “inactive” in each case. The Potency result in [16] and in assay [17] was “inactive” throughout.
